Among the data in publication PMC11062922 (Nature Chemical Biology, 2023) are potency estimated from few doses values, retold here.

The structures appear in SMILES notation. Where two headings read alike, the source gives them in different places.

Common to all, as to design: species or system human, MV4-11 + K-562 + COLO205 + SK-N-BE2 + OVCAR-8
Assay [1] deals with ACVR1B. The settings on record: read-out: apparent Kd; compound concentrations:100 nM and 1000 nM (sheet 'Samples'); n = 1.
Assay [2] concerns ACVR1. The settings on record: read-out: apparent Kd, n = 1.
For assay [3], the system named is BTK. The settings on record: read-out: apparent Kd, n = 1.
Assay [4] deals with CSK. The settings on record: read-out: apparent Kd, n = 1.
Assay [5] has as its system DDR1. Conditions: read-out: apparent Kd, n = 1.
Assay [6] relates to EPHA1. Conditions: read-out: apparent Kd, n = 1.
The test system of assay [7] is FLT3. Conditions: read-out: apparent Kd, n = 1.
Assay [8] relates to FRK. Conditions: read-out: apparent Kd, n = 1.
Assay [9] relates to LYN. The settings on record: read-out: apparent Kd, n = 1.
Assay [10] has as its system SIK2. Conditions: read-out: apparent Kd, n = 1.
Assay [11] relates to SRC. Conditions: read-out: apparent Kd, compound concentrations: 100 nM and 1000 nM (sheet 'Samples'), n = 1.
In assay [12] the test system is ACAD11. Conditions: read-out: apparent Kd, n = 1.
Assay [13] has as its system CDKL5. The settings on record: read-out: apparent Kd; compound concentrations: 100 nM and 1000 nM (sheet 'Samples'), CATDS: 6.9445234986253998E-3; n = 1.
For assay [14], the system named is GSK3A. Conditions: read-out: apparent Kd, compound concentrations: 100 nM and 1000 nM (sheet 'Samples'), n = 1.
Assay [15] concerns GSK3B. Conditions: read-out: apparent Kd, compound concentrations: 100 nM and 1000 nM (sheet 'Samples'), n = 1.
Assay [16] has as its system EGFR. Conditions: read-out: apparent Kd; compound concentrations: 100 nM and 1000 nM (sheet 'Samples'), CATDS: 5.3399275908321601E-2; n = 1.
In assay [17] the test system is MAP2K5. The settings on record: read-out: apparent Kd, compound concentrations: 100 nM and 1000 nM (sheet 'Samples'), n = 1.
The mark [18] stands for this setting: compound concentrations:100 nM and 1000 nM (sheet 'Samples').

Turning to `CCN(CC)CCOc1ccc(Nc2ncc3cc(-c4c(Cl)cccc4Cl)c(=O)n(C)c3n2)cc1` [SB-601273], the potency estimated from few doses was 170 nM in assay [1]; 218 nM in [2] (setting [18]); 318 nM in [3] (setting [18]); 838 nM in assay [4] (setting [18]); 165 nM in [5] (setting [18]); 2.59 nM in assay [6] (setting [18]). For the same compound, the potency estimated from few doses in [7] (setting [18]) was 891 nM; in assay [8] (setting [18]), 103 nM; in [9] (setting [18]), 111 nM; in [10] (setting [18]), 55.3 nM; in assay [11] (CATDS: 2.2831439455092799E-2) it was 137 nM.

For the compound `O=C1N=C(NCc2cccs2)SC1Cc1ccc2ncccc2c1` (stereo not drawn) [RO4629078-000], the potency estimated from few doses in assay [12] (compound concentrations: 100 nM and 1000 nM (sheet 'Samples'), CATDS: 8.0770900756938508E-3) is 1250 nM; in assay [2] (compound concentrations: 100 nM and 1000 nM (sheet 'Samples'), CATDS: 8.2545547739811299E-3), 1160 nM; in assay [3] (compound concentrations: 100 nM and 1000 nM (sheet 'Samples'), CATDS: 1.32457116906247E-2), 360 nM; in [13] it was 2320 nM; in [4] (compound concentrations: 100 nM and 1000 nM (sheet 'Samples'), CATDS: 1.22881462523177E-2), 419 nM; in [6] (compound concentrations: 100 nM and 1000 nM (sheet 'Samples'), CATDS: 1.25959830755684E-2), 398 nM. For the same compound, the potency estimated from few doses in [7] (compound concentrations: 100 nM and 1000 nM (sheet 'Samples'), CATDS: 7.9273479759833908E-3) is 1330 nM; in [8] (compound concentrations: 100 nM and 1000 nM (sheet 'Samples'), CATDS: 9.6278136963786204E-3), 738 nM; in [14] (CATDS: 2.0180819092640301E-2), 174 nM; in assay [15] (CATDS: 1.6634751009670601E-2) it was 238 nM; in assay [9] (compound concentrations: 100 nM and 1000 nM (sheet 'Samples'), CATDS: 9.9981449743306808E-3), 670 nM; in assay [10] (compound concentrations: 100 nM and 1000 nM (sheet 'Samples'), CATDS: 1.2411552216362301E-2), 411 nM. Moreover, the potency estimated from few doses in assay [11] (CATDS: 1.3307336951607501E-2) was 357 nM.

For `NS(=O)(=O)CCc1cccc(Nc2nccc(-c3c(-c4cccc(NC(=O)c5c(F)cccc5F)c4)nn4ccccc34)n2)c1` [GSK336735A], the potency estimated from few doses is 756 nM in assay [3] (compound concentrations: 100 nM and 1000 nM (sheet 'Samples'), CATDS: 6.9613472327250694E-2); 1220 nM in [4] (compound concentrations: 100 nM and 1000 nM (sheet 'Samples'), CATDS: 5.7355343721703998E-2); 1570 nM in assay [5] (compound concentrations: 100 nM and 1000 nM (sheet 'Samples'), CATDS: 5.2826618660154298E-2); 1520 nM in assay [16]; 720 nM in assay [9] (compound concentrations: 100 nM and 1000 nM (sheet 'Samples'), CATDS: 7.1175193729883096E-2).

On to `CN(C)Cc1ccc(-c2ccc3c(Nc4ccc(Oc5ccccn5)cc4)ccnc3c2)o1` [GW567148X], for which the potency estimated from few doses in assay [4] (compound concentrations: 100 nM and 1000 nM (sheet 'Samples'), CATDS: 1.6993908707239901E-2) is 1760 nM; in assay [6] (compound concentrations: 100 nM and 1000 nM (sheet 'Samples'), CATDS: 2.4503846064608301E-2) it was 577 nM; in assay [7] (compound concentrations: 100 nM and 1000 nM (sheet 'Samples'), CATDS: 2.7806184989220401E-2) it was 433 nM; in assay [8] (compound concentrations: 100 nM and 1000 nM (sheet 'Samples'), CATDS: 2.1087873700944799E-2), 850 nM; in assay [14] (CATDS: 2.2236241466677201E-2), 736 nM; in [15] (CATDS: 1.84231194054994E-2), 1300 nM. The potency estimated from few doses in assay [9] (compound concentrations: 100 nM and 1000 nM (sheet 'Samples'), CATDS: 2.6094910864106001E-2) is 499 nM; in [17] (CATDS: 0.100463270176777) it was 51.4 nM; in assay [11] (CATDS: 3.3500581656618303E-2) it was 297 nM.

Turning to `CS(=O)(=O)c1ccc(-c2cnc(N)c(C(=O)Nc3ccccc3)n2)cc1` [VE-821], the potency estimated from few doses was 334 nM in assay [12] (compound concentrations: 100 nM and 1000 nM (sheet 'Samples'), CATDS: 0.28747433490732499); 475 nM in assay [2] (compound concentrations: 100 nM and 1000 nM (sheet 'Samples'), CATDS: 0.23402364017956601).

In the case of `Nc1nc(N)c2nc(-c3ccccc3)[nH]c2n1` [SKF-12778], the potency estimated from few doses was 1290 nM in [12] (setting [18]), 1330 nM in assay [3] (setting [18]) and 1070 nM in assay [7] (setting [18]).

With `Cc1cc(O)cc(C)c1/C=C/c1cncc(-c2nn[nH]n2)c1.Cl` [GW441806A], the potency estimated from few doses in assay [2] (compound concentrations: 100 nM and 1000 nM (sheet 'Samples'), CATDS: 0.132778001486796) was 85.5 nM; in [17] (CATDS: 4.6114067598033499E-2), 1310 nM; in [10] (compound concentrations: 100 nM and 1000 nM (sheet 'Samples'), CATDS: 4.4020639379416998E-2) it was 1540 nM.

Consider `CN1CCN(Cc2cccc(-c3ccc4c(Nc5ccc(Oc6ccccc6)cc5)ccnc4c3)c2)CC1` [GW578342X], for which the potency estimated from few doses in [17] (CATDS: 0.10104411833730501) is 640 nM; in [11] (CATDS: 9.2821429290207799E-2), 825 nM.
